Shown are actives, neighbours in structure and some others; about 1.9% of the full set was active somewhere.
S1P4 ag: S1P4 receptor agonists, primary screen, cell-based; Sphingosine 1-phosphate receptor 4 (Homo sapiens), O95977; S1P4-expressing cell line, agonist reporter assay; activation, % at 4.98 µM; 220,000 compounds, 0.35% hits; AID 1509, 2009; in the data active = activation above about 11%;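 note: 0% = DMSO vehicle and 100% = reference agonist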
S1P3 antag: S1P3 receptor antagonists, primary screen, cell-based; Sphingosine 1-phosphate receptor 3 (Homo sapiens), Q99500; CHO S1P3 NFAT-BLA reporter, FRET fluorescence, antagonist mode; inhibition, % at 4.98 µM; 170,000 compounds, 0.27% hits; AID 485, 2006;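 active = inhibition above the plate cutoff, the mean inhibition of test wells on that plate plus 3 SD, cut at about 28% in these data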;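 note: cells challenged with S1P at its EC80 of 0.8 µM; blue over green emission ratio from cleaved BLA substrate after 4 h stimulation; 0% = S1P-stimulated wells and 100% = unstimulated DMSO-only wells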
Target sequence (Q99500 whole entry, looked up): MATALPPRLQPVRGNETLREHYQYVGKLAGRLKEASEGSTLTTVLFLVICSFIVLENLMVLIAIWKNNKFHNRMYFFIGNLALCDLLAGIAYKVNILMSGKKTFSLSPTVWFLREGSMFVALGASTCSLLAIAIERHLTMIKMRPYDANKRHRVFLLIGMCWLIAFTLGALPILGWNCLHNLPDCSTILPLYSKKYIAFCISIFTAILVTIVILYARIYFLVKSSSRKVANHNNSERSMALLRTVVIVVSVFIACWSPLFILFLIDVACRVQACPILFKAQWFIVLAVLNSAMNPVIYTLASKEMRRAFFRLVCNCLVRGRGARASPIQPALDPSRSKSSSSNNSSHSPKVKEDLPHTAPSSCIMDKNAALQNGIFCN
EP2 mod: EP2 receptor modulators, cAMP readout, primary screen, cell-based, HTRF cAMP, PGE2 stimulation. 260,000 compounds, 0.83% hits. EP2-expressing cells, cAMP HTRF FRET, PGE2 co-stimulation. induction, % at 25 µM;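 active = compounds whose cAMP rise, as percent of the full-agonist control response, exceeds 60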;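 note: rat C6 glioma line stably carrying human EP2 under a CMV promoter; the protocol text gives 20 µM as final concentration; 100% = response of wells given 1 µM PGE2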
S1P4 antagonist: S1P4 receptor antagonists, primary screen, cell-based; Sphingosine 1-phosphate receptor 4 (Homo sapiens), O95977; S1P4-expressing cells, antagonist mode, reporter read-out; inhibition, % at 4.98 µM; 220,000 compounds, 0.26% hits; in the data active = inhibition above about 29%;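 note: 0% = wells stimulated with agonist and 100% = vehicle wells without agonist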
EP2 antag: human EP2 receptor antagonists, primary screen, TR-FRET cAMP, C6 glioma cells; Prostaglandin E2 receptor EP2 subtype (Homo sapiens), P43116; C6 glioma cells expressing human EP2; cells stimulated with saturating PGE2; inhibition, % at 25 µM; 260,000 compounds, 0.52% hits; AID 1422, 2008;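 active = percent inhibition above 40 after rounding to a whole number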;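 note: rat C6 glioma host cells with rolipram phosphodiesterase inhibitor present; the protocol text gives 20 µM as final concentration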
EP2 cAMP induct: cAMP induction in EP2, EP4, beta2-AR and parental cells, confirmation, counter-screen for EP2 modulator project, cell-based, five parallel assays, C6 glioma, HEK293; shares compounds with EP2 mod; cAMP HTRF induction; plus low (about EC15) PGE2 agonist; calls only at 20 µM (by protocol); 1,300 compounds, 47% hits;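 active = cAMP induction above 50% in the main assay while under 30% in all four parallel counter assays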;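 note: rat C6 glioma cells stably expressing human EP2 receptor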
* = called active by the depositor; i = inactive; · = no result shown; + = active, no number; ! = a repeat was not active.

SMILES	S1P4 ag	S1P3 antag	EP2 mod	S1P4 antagonist	EP2 antag	EP2 cAMP induct
Cc1nn(CC(=O)NCc2cccs2)c(=O)c2cc3sccc3n12	·	·	16	·	·	·
CCOC(=O)Cc1n[nH]c([N+](=O)[O-])n1	·	·	1	·	6	·
CCOC(=O)C1CCCN(c2c(C(=O)c3ccccc3)cnc3ccc(OC)cc23)C1 (centres undefined)	-1	2	68*	-29	7	i
Cc1ccc(Cl)cc1NC1=NC(=S)N(C(C)C)C12CCCCC2	0	·	93*	20	7	+
CCOc1ccc2c(c1)c1nnc(SCC(=O)N3CCCC3)nc1n2C	·	·	-17	·	6	·
CC(=O)N1c2ccc(NC(=O)COc3ccc4nsnc4c3)cc2CC1C (centres undefined)	·	·	-58	·	10	·
Cc1cc([N+](=O)[O-])ccc1NC(=O)c1ccco1	2	13	29	-5	2	·
C/C(CCc1oc2ccccc2c1-c1ccc(C)o1)=N/O	-2	-14	75*	7	4	+
COCCNC(=O)Cn1nc2c3c(C)c(C)sc3nc(C(C)C)n2c1=O	·	·	-65	·	·	·
CCOc1ccccc1NC1c2ccccc2C(=O)N1c1ccc(C)cn1 (centres undefined)	-1	-23	81*	-15	5	i
COc1ccc(CN2C3CCCC2CC(NC(=O)N2CCOCC2)C3)cc1 (centres undefined)	·	·	-46	·	18	·
Fc1ccc(-n2cc(CN(CCCn3ccnc3)Cc3cccc(F)c3)cn2)cc1	·	·	-40	·	12	·
Cc1ccc(-n2c(SCC(=O)Nc3sc4c(c3C#N)CCCC4)nnc2-c2ccncc2)cc1	·	·	-2	·	9	·
CCOc1ccc(OCC)c(NC(=O)CN2CCN(c3cccc(C)c3)CC2)c1	0	·	73*	-5	·	+
O=c1oc2ccccc2n1CCOc1cccc2ccccc12	·	·	3	·	8	·
O=C(OCC(=O)N1N=C(c2ccc(Cl)cc2)CC1c1ccco1)c1ccco1 (centres undefined)	1	1	69*	-10	6	i
Cc1ccccc1-n1c(SCC(=O)N2CCCC2)nnc1-c1ccccn1	0	-4	66*	-3	11	i
C=CCn1c(-c2oc3nc(-c4ccccc4)cc(-c4ccccc4)c3c2N)n[nH]c1=S	2	4	61*	-10	4	i
CC(C)(C)C1CCc2onc(C(=O)Nc3cccc(O)c3)c2C1 (centres undefined)	1	·	43	0	25	·
O=C(COC(=O)C(Cc1ccccc1)NC(=O)c1ccco1)NC1CC1 (centres undefined)	-3	·	39	2	6	·
C#CCOc1ccc(/C=C2/C(C)=C(C#N)c3nc(N)c(C#N)c(C)c32)cc1OC	·	·	-47	·	11	·
Nc1c(C(=O)c2ccc3c(c2)OCO3)sc2nc3c(cc12)CCCC3	·	·	-79	·	18	·
O=c1oc2c(CN3CCCCCC3)c(O)ccc2cc1-c1nc2ccccc2[nH]1	·	30	·	·	·	·
CCCCSc1nc(CCC)cc(=O)[nH]1	-1	·	15	-2	5	·
CCN1C(c2ccccc2)C(C)C(=O)C(C)C1c1ccccc1 (centres undefined)	-2	·	71*	-2	15	+
SMILES	S1P4 ag	S1P3 antag	EP2 mod	S1P4 antagonist	EP2 antag	EP2 cAMP induct
CCCn1c(Nc2nc3ccccc3n2C)nc2ccccc21	1	58*	71*	5	8	i
CC1C2C(c3ccccc3)N(C)C(=O)N(C)C2N(C)C(=O)N1C (centres undefined)	-1	-11	20	28	6	·
Cc1ccc(NCc2ccccc2OCc2ccccc2F)cc1	2	·	76*	6	9	i
Cc1ccc(Cn2ccc(=O)c(OCc3c(Cl)cccc3Cl)c2C)cc1	2	·	67*	-7	8	+
Cn1c(=O)[nH]c(=O)c2c1nc(N1CCCCCC1)n2Cc1ccccc1F	·	·	-3	·	11	·
COC(=O)C1C(c2ccccc2)C(C(=O)OCc2ccco2)C1c1ccccc1 (centres undefined)	1	·	68*	8	8	i
Cn1c(=O)c2c(nc(SCC(=O)N3CCc4ccccc4C3)n2C)n(C)c1=O	-3	-18	82*	5	8	i
COc1cc(/C=C/c2ccc3cccc([N+](=O)[O-])c3n2)ccc1OCC(=O)O	2	14	73*	-9	4	+
Cc1cc(Nc2ccc(F)cc2F)n2nc(C)nc2n1	1	-34	10	-12	11	·
O=C(O)C1CC=CCC1C(=O)Nc1ccccc1C(=O)N1CCN(c2ccc(Cl)cc2)CC1 (centres undefined)	1	-6	43	-8	13	·
CC(C)(C)c1ccc(C(=O)N/C(=C\c2ccc3c(c2)OCO3)C(=O)O)cc1	·	·	-6	·	19	·
CCOC(=O)COc1cccc2c(=O)n(CC(=O)NCc3ccccc3)ccc12	1	17	-11	27	3	·
OC1(c2ccccc2)CCN(Cc2ccccc2)CC1	1	5	-17	-7	2	·
CCCOC1CCCN(Cc2cn(CC(N)=O)c3ccccc23)C1 (centres undefined)	·	·	-64	·	8	·
CC(C)(C)NC(=O)CN1N=C(c2ccc(F)cc2)Cn2c(cc3ccccc32)C1=O	·	·	-9	·	·	·
CCOC(=O)c1cnc(SC)nc1Sc1ccccc1Cl	-4	·	73*	-6	7	i
CSc1nnc(-c2ccccc2)c(-c2ccccc2)n1	0	1	21	11	8	·
CC1CCC(C(C)C)C(OC(=O)COC(=O)c2ccc(=O)[nH]c2)C1 (centres undefined)	0	-24	66*	10	15	i
CCOC(=O)c1c(CC(C)C)csc1/N=C/C1C(=O)CCCC1=O	1	2	68*	-6	1	i
Cc1ccc(CSc2ncnc3c2cnn3Cc2ccccc2)cc1C	2	·	66*	-11	5	i
Cc1cccc(-n2c(=S)[nH]c3c(oc4ccccc43)c2=O)c1	0	1	71*	-23	13	i
COc1cc(CNCCO)cc(Br)c1OCc1ccccc1Cl	10	·	-54	14	·	·
O=C1CCCC2=C1C(O)(C(F)(F)F)C(=O)N2Cc1ccccc1 (centres undefined)	-1	1	-4	-11	4	·
COc1nc(-c2ccccc2)nnc1-c1ccccc1	1	-8	75*	-21	5	i
COCCNc1c(-c2ccc(OC)cc2)nc2cnccn12	·	·	-22	·	·	·
Cc1nc2c(c(C)nn2-c2ccccc2)c(C)c1Cl	0	-25	77*	-12	7	i

High-throughput results deposited in PubChem by several laboratories.
